Measurements reported in PubChem BioAssay (NCATS).
Several values for one entry are separate records, joined by “and”; a condition that tells them apart may be missing. Identical values can stand only once. Records with an inconclusive call do not appear. Activity calls are given as the source filed them. Unless noted, calls follow the shape of the dose curve; as a rule, active = well fitted curve in the direction sought with a large enough effect; inconclusive = small, poorly fitted or top-dose-only effect, or another doubt; inactive = no such curve, though single readings can be large; an effect the other way counts as inactive or inconclusive.

Tests used:
[1] = Cell Viability - HepG2 (AID 433; calls by dose curve;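 also: potency is read from the fitted curve at half-maximal effect; cells exposed to compound for 40 hours; potency for ATP loss meaning cytotoxicity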); conditions: qHTS
In short: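 In this qHTS format, a 40 h, 37 °C compound incubation of HepG2 cells in complete medium precedes a 20 min CellTiter-Glo step at room temperature. Tamoxifen and doxorubicin serve as positive controls; Hill-equation fits yield AC50.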

[2] = Cell Viability - MRC5 (AID 434; calls by dose curve;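 also: potency is read from the fitted curve at half-maximal effect; cells exposed to compound for 40 hours at 37 °C; potency reflects cytotoxicity seen as loss of intracellular ATP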); conditions: MRC5 lung fibroblast viability, qHTS
In short: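 ATP luminescence read-out (CellTiter-Glo, 20 min RT) after 40 hr, 37 °C compound exposure of 1500 MRC5 cells/well. Data normalized to DMSO (basal) and 100 uM tamoxifen (100% inhibition); AC50 from standard Hill equation.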

[3] = molecular target: Mitogen-activated protein kinase 10 (Mus musculus) (UniProt Q61831); test: JNK3 AlphaScreen Assay (AID 530; active = well fitted curve in either direction with a large enough effect, not every such curve was filed as active;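 also: kinase came from lysate of stimulated human HepG2 cells; signal reports phosphorylation of biotinylated GST-cJun 1-79 at Ser73 with 10 µM ATP; % is scaled to controls: 0 for no effect and ±100 for the full control effect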); conditions: JNK3 lysate, c-Jun phosphorylation; series mostly up to 57.1 µM
In short: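 HepG2 lysate (IL-1b/TNFa pre-activated) + biotin-GST-cJun 1-79 + anti-pSer73 cJun; cpd titration, 15 min RT; ATP 10 uM start; Tris pH 7.6, MgCl2, DTT, vanadate; beads in EDTA buffer; AlphaScreen.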

[4] = Cell Viability - Mesenchymal (AID 546); conditions: mesenchymal cells viability, qHTS; series mostly up to 91.7 µM;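 also: cells exposed to compound for 40 hours before reading; 0% = DMSO only and -100% = 100 µM tamoxifen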
In short: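 Human renal mesenchymal cells (glomerulus-derived), 1000 cells/well, 5 hr 37 °C pre-incubation; compound 40 hr, 37 °C; CellTiter-Glo, 20 min RT; luminescence; AC50 via Hill equation.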

[5] = Cellular Toxicity (caspase-3) HUV-EC-C (AID 656); conditions: HUV-EC-C cells, caspase-3 activation (apoptosis), vehicle = 0, 100 µM tamoxifen = 100%; series mostly up to 92.2 µM;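 also: 0% = DMSO basal and 100% = 100 µM tamoxifen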
In short: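 Concentration-dependent caspase 3/7 induction was assessed in HUV-EC-C cells exposed for 16 hours. Data scaled between DMSO and tamoxifen (100 uM) controls.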

[6] = Cellular Toxicity (caspase-3) SK-N-SH (AID 661); conditions: SK-N-SH caspase-3 activation, qHTS; series mostly up to 91.7 µM;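 also: 0% = DMSO basal and 100% = 10 µM staurosporine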
In short: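 Luminescent Caspase-Glo 3/7 read-out after 16 hr compound exposure of SK-N-SH neuroblastoma cells at 37 °C. Signal increase normalized to DMSO (basal) and 10 uM staurosporine (100%); AC50 from Hill equation fits of qHTS concentration-response data.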

[7] = Cellular Toxicity (caspase-3) H-4-II-E (AID 663); conditions: H-4-II-E rat hepatoma; Potency: caspase-3 activation; series mostly up to 92.2 µM;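 also: cells exposed to compound for 16 hr before readout; 0% = DMSO basal and 100% = 100 µM tamoxifen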
In short: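 H-4-II-E rat hepatoma, 1500 cells/well, 5 hr settle at 37 °C; compound 16 hr, 37 °C, complete medium; Caspase-Glo 3/7, 20 min RT; luminescence. DMSO = 0%, 100 uM tamoxifen = 100%; Hill-equation AC50.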

[8] = MultiTox-Fluor Cytotoxicity Assay - LYMP1-002 - Dead Cells (AID 960); conditions: LYMP1-002 lymphoblastoid cells, dead-cell protease fluorescence; series mostly up to 46.1 µM;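 also: 0% = DMSO and 100% = tetraoctylammonium bromide; nearly all actives have a fitted effect of over 60% in size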
In short: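 Readout: fluorescence at 485/520 from cell-impermeant bis-AAF-R110 cleaved by proteases leaking from damaged cells. LYMP1-002 lymphoblastoid line, 16 hr compound treatment at 37 C, concentration-response in qHTS format; Hill-equation AC50 values.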

[9] = MultiTox-Fluor Cytotoxicity Assay - LYMP1-003 - Live Cells (AID 962); conditions: LYMP1-003 lymphoblastoid cells, MultiTox-Fluor live-cell protease fluorescence; series mostly up to 92.2 µM;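 also: cells exposed to compound for 16 hours at 37 °C; 0% = DMSO only and full loss = 92 µM tetraoctylammonium bromide; cytotoxic hits lower the live-cell protease signal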
In short: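 Readout: live-cell fluorescence (Ex/Em=405/510) from GF-AFC cleavage after 60 min MultiTox-Fluor reagent at room temperature. Lymphoblastoid LYMP1-003 cells, 16 hr compound treatment, 37 C. Concentration-response fitted to standard Hill equation for AC50.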

[10] = Cell Viability - LYMP2-005 (AID 967); conditions: LYMP2-005 lymphoblastoid cell viability; series mostly up to 92.2 µM;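 also: plate controls were DMSO only for no effect and 92 µM tetraoctylammonium bromide control for full effect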
In short: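 Luciferase-based ATP quantitation served as the viability measure in human lymphoblastoid LYMP2-005 cells exposed to test compounds for 24 h at 37 C in complete culture medium. Potency (AC50) was obtained by fitting concentration-response curves with the Hill equation.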

[11] = Cell Viability - LYMP2-021 (AID 974); conditions: LYMP2-021 lymphoblastoid cells viability; series mostly up to 92.2 µM;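 also: compound exposure lasts 24 hours at 37 °C; % is scaled to controls: 0 for no effect and ±100 for the full control effect; nearly all actives have a fitted effect of over 55% in size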
In short: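 ATP luminescence (CellTiter-Glo, 30 min RT) after 24 h compound exposure at 37 C; 2500 human lymphoblastoid cells/well, 5 h settle beforehand. Cytotoxicity = concentration-dependent ATP drop, AC50 by Hill fit.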

[12] = Cell Viability - LYMP2-023 (AID 975); conditions: LYMP2-023 lymphoblastoid cell viability; series mostly up to 92.2 µM;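 also: cellular ATP measured by luciferase luminescence as viability proxy; plate controls were DMSO only for no effect and 92 µM tetraoctylammonium bromide control for full effect; nearly all actives have a fitted effect of over 55% in size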
In short: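 CellTiter-Glo luminescence after 30 min at room temperature; decrease in intracellular ATP reflects toxicity. Cells: human lymphoblastoid line, 2500/well, 24 hr compound exposure at 37 C. AC50 fitted to standard Hill equation from concentration-response.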

[13] = Cell Viability - LYMP2-006 (AID 978); conditions: LYMP2-006 lymphoblastoid cell viability, qHTS; series mostly up to 92.2 µM; also: % is scaled to controls: 0 for no effect and ±100 for the full control effect; nearly all actives have a fitted effect of over 60% in size
In short: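 In this cytotoxicity screen, the human lymphoblastoid line grew in complete medium with test compounds for 24 hr at 37 C. Cellular ATP served as the viability signal.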

[14] = Cell Viability - LYMP2-007 (AID 979); conditions: LYMP2-007 lymphoblastoid cell viability; series mostly up to 92.2 µM;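 also: cells exposed to compound for 24 h before reading; 0% = DMSO only and the negative end = 92 µM tetraoctylammonium bromide; nearly all actives have a fitted effect of over 60% in size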
In short: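 qHTS cytotoxicity: 2500 cells/well, 5 hr 37 C settle, compound 24 hr 37 C, CellTiter-Glo 30 min RT, luminescence. Decrease in ATP = toxicity. AC50 by standard Hill equation; tetraoctylammonium bromide positive control.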

[15] = molecular target: Vitamin D3 receptor (Homo sapiens) (UniProt P11473); test: qHTS assay for small molecule antagonists of vitamin D receptor signaling (AID 588541; calls by dose curve;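 also: receptor activated by calcitriol during compound treatment; % is scaled to controls: 0 for no effect and ±100 for the full control effect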); conditions: HEK293T VDR-UAS-bla, beta-lactamase ratio, antagonist mode; series mostly up to 76.7 µM
Vitamin D3 receptor (Homo sapiens), sequence (P11473 whole entry, looked up): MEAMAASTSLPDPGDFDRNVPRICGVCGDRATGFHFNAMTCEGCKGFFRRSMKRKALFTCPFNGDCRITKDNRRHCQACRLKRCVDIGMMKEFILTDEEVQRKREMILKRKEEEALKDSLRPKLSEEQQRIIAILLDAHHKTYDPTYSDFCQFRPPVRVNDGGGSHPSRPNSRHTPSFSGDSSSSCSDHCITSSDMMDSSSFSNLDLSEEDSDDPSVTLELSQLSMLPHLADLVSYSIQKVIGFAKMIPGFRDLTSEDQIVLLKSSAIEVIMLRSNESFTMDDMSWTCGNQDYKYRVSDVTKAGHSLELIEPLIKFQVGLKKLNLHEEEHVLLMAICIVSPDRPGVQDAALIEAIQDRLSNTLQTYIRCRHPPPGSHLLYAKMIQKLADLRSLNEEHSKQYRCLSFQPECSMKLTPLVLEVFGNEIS
In short: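 VDR-UAS-bla HEK293T cells in 2% charcoal-stripped FBS were stimulated with 1-alpha,25-dihydroxyvitamin D3 (3 nM final) plus compound for 16 h at 37 C. The beta-lactamase CCF4 readout was normalized to 50 nM agonist and DMSO, and Hill fits gave IC50.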

[16] = molecular target: Retinoic acid receptor RXR-alpha (Homo sapiens) (UniProt P19793); test: qHTS assay for small molecule agonists of retinoid X receptor alpha signaling (AID 588544; calls by dose curve;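 also: 0% = DMSO basal wells and 100% = reference agonist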); conditions: HEK293T RXRa-UAS-bla, beta-lactamase reporter, 18 h; series mostly up to 76.7 µM
Retinoic acid receptor RXR-alpha (Homo sapiens), sequence (P19793 whole entry, looked up): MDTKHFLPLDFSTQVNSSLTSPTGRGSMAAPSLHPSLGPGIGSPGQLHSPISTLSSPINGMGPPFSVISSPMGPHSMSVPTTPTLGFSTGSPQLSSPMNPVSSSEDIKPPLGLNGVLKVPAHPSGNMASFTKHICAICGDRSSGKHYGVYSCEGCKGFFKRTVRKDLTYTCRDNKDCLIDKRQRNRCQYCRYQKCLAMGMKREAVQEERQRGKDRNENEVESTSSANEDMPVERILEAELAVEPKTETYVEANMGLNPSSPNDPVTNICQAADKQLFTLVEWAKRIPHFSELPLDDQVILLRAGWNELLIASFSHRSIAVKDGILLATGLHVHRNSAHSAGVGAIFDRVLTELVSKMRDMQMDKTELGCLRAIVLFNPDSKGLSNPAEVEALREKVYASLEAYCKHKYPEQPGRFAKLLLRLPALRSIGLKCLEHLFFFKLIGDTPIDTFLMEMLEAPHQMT

[17] = molecular target: Thyroid hormone receptor beta (Homo sapiens) (UniProt P10828); test: qHTS assay for small molecule agonists of thyroid hormone receptor beta signaling (AID 588545; calls by dose curve;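 also: 0% = DMSO only and 100% = 10 nM T3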); conditions: TR-UAS-bla GripTite HEK 293, beta-lactamase ratio, agonist mode, 18 h; series mostly up to 76.7 µM
Thyroid hormone receptor beta (Homo sapiens), sequence (P10828 whole entry, looked up): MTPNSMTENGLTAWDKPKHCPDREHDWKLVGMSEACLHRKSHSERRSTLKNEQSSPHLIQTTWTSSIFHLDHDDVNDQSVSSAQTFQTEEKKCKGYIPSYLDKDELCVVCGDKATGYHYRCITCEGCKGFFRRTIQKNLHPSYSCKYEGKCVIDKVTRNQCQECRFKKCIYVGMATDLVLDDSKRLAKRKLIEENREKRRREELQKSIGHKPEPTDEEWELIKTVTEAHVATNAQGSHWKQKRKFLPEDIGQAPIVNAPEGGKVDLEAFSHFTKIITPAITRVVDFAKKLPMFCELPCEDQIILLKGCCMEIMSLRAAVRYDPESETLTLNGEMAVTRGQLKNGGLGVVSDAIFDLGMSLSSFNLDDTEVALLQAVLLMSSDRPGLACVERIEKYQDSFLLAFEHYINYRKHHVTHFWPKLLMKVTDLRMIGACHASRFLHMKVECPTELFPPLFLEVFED
In short: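 Compounds were tested as agonists in TR-UAS-bla-GripTite HEK 293 cells. After 18 hrs at 37 C, CCF4 substrate was added and fluorescence read after 2 hrs at room temperature.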

[18] = molecular target: Nuclear receptor subfamily 1 group I member 2 (Rattus norvegicus) (UniProt Q9R1A7); test: qHTS assay for small molecule activators of the rat pregnane X receptor (rPXR) signaling pathway (AID 651751; call rule not given here; also: 0% is about no effect); conditions: rPXR reporter cells, luciferase (One-Glo), 24 h
Nuclear receptor subfamily 1 group I member 2 (Rattus norvegicus), sequence (Q9R1A7 whole entry, looked up): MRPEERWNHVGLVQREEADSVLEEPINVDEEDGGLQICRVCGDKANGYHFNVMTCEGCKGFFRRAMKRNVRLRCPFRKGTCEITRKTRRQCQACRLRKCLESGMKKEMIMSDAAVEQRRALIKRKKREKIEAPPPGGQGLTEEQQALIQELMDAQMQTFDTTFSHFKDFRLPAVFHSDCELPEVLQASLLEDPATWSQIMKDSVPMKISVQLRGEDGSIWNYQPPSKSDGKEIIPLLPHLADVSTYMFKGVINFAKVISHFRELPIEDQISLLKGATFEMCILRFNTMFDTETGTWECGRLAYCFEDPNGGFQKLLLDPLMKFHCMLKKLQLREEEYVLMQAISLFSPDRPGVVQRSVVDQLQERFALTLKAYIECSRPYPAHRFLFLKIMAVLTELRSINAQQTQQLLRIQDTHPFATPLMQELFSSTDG

[19] = qHTS assay for small molecule activators of the human pregnane X receptor (PXR) signaling pathway (AID 720659; call rule not given here; also: 0% is about no effect); conditions: DPX-2 HepG2 CYP3A4-luciferase, 24 h; series mostly up to 92.3 µM
[20] = molecular target: Thyroid hormone receptor beta (Homo sapiens) (UniProt P10828); test: qHTS assay for small molecule antagonists of thyroid hormone receptor beta signaling (AID 588547; active = well fitted inhibition curve with a large enough effect in the signal ratio, with a control signal flat, not every such curve was filed as active; the % refers to the signal ratio;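 also: cells stimulated with 0.4 nM T3 agonist during compound exposure; % is scaled to controls: 0 for no effect and ±100 for the full control effect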); conditions: TR-UAS-bla HEK293, beta-lactamase ratio, antagonist mode, 18 h
In short: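 TR-UAS-bla GripTite HEK293 cells in 2% charcoal/dextran FBS medium; compounds 0.59 nM to 92 uM with T3 at 0.4nM final, 18 h at 37 C. Beta-lactamase read by CCF4 fluorescence (460/530 nm); Hill fits gave IC50 and efficacy.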

O=[N+]([O-])c1ccc(Cl)c(Cl)c1Cl
inactive: Potency [1] > 92 µM | Potency [2] > 92 µM | Potency [3] | Potency [4] | outcome [5] | Potency [6] | Potency [7] | Potency [8] | outcome [9] | Potency [10] | Potency [11] | Potency [12] | Potency [13] | Potency [14] | outcome [15] | outcome [16] | Potency [17] | max response [18] -4.87% | outcome [19]

CC12CC1(C)C(=O)N(c1cc(Cl)cc(Cl)c1)C2=O (centres undefined)
inactive: Potency [1] > 92 µM | Potency [2] > 92 µM | Potency [3] | Potency [4] | outcome [5] | Potency [6] | Potency [8] | outcome [9] | Potency [10] | Potency [12] | Potency [13] | Potency [14] | outcome [15] | outcome [16] | Potency [17] | activity change % (negative = inhibition) [20] 4.26% and 9.02% | max response [18] 12.6% and 11%

Nc1cccc(Cl)c1
inactive: Potency [1] > 92 µM | Potency [2] > 92 µM | Potency [3] | Potency [4] | outcome [5] | Potency [6] | Potency [8] | outcome [9] | Potency [11] | Potency [12] | Potency [13] | outcome [15] | outcome [16] | Potency [17] | activity change % (negative = inhibition) [20] 2.78% | max response [18] 1.89% | outcome [19]

CN=C=O
inactive: Potency [1] > 92 µM | Potency [2] > 92 µM | Potency [3] | outcome [5] | Potency [6] | Potency [8] | outcome [9] | Potency [11] | Potency [12] | Potency [13] | outcome [16] | Potency [17] | activity change % (negative = inhibition) [20] -7.41% | max response [18] 8.83% | outcome [19]

CC(=O)CCC(C)=O
inactive: Potency [1] > 92 µM | Potency [2] > 92 µM | Potency [3] | Potency [4] | outcome [5] | Potency [6] | Potency [7] | Potency [8] | outcome [9] | Potency [10] | Potency [11] | Potency [14] | outcome [15] | outcome [16] | Potency [17] | activity change % (negative = inhibition) [20] 15% | max response [18] -1.31% | outcome [19]

ClCC(Br)CBr (centres undefined)
inactive: Potency [1] > 92 µM | Potency [2] > 92 µM | Potency [3] | outcome [5] | Potency [6] | Potency [7] | Potency [8] | outcome [9] | Potency [10] | Potency [11] | Potency [12] | Potency [13] | Potency [14] | outcome [15] | outcome [16] | Potency [17] | activity change % (negative = inhibition) [20] 6.39% | max response [18] 0.571% | outcome [19]

CCN(CC)N=O
inactive: Potency [1] > 92 µM | Potency [2] > 92 µM | Potency [3] | Potency [4] | outcome [5] | Potency [6] | Potency [7] | Potency [8] | outcome [9] | Potency [10] | Potency [11] | Potency [12] | Potency [13] | Potency [14] | outcome [15] | outcome [16] | Potency [17] | max response [18] 3.34% | outcome [19]
